Many of the other results were omitted from the sample, so hits are more common in it than they were.
Dicer processing: blocks human Dicer maturation of pre-miR-21. 47,000 tested, 6% active. z-score at 25 µM. AID 1347074. cat-ELCCA pre-miR-21 Dicer processing, chemiluminescence; active compounds read high; in the data active means z-score above about 3, passing the limit was not always enough;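 further: higher signal means more uncleaved substrate so more Dicer inhibition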
Target sequence (Q9UPY3 whole entry, looked up): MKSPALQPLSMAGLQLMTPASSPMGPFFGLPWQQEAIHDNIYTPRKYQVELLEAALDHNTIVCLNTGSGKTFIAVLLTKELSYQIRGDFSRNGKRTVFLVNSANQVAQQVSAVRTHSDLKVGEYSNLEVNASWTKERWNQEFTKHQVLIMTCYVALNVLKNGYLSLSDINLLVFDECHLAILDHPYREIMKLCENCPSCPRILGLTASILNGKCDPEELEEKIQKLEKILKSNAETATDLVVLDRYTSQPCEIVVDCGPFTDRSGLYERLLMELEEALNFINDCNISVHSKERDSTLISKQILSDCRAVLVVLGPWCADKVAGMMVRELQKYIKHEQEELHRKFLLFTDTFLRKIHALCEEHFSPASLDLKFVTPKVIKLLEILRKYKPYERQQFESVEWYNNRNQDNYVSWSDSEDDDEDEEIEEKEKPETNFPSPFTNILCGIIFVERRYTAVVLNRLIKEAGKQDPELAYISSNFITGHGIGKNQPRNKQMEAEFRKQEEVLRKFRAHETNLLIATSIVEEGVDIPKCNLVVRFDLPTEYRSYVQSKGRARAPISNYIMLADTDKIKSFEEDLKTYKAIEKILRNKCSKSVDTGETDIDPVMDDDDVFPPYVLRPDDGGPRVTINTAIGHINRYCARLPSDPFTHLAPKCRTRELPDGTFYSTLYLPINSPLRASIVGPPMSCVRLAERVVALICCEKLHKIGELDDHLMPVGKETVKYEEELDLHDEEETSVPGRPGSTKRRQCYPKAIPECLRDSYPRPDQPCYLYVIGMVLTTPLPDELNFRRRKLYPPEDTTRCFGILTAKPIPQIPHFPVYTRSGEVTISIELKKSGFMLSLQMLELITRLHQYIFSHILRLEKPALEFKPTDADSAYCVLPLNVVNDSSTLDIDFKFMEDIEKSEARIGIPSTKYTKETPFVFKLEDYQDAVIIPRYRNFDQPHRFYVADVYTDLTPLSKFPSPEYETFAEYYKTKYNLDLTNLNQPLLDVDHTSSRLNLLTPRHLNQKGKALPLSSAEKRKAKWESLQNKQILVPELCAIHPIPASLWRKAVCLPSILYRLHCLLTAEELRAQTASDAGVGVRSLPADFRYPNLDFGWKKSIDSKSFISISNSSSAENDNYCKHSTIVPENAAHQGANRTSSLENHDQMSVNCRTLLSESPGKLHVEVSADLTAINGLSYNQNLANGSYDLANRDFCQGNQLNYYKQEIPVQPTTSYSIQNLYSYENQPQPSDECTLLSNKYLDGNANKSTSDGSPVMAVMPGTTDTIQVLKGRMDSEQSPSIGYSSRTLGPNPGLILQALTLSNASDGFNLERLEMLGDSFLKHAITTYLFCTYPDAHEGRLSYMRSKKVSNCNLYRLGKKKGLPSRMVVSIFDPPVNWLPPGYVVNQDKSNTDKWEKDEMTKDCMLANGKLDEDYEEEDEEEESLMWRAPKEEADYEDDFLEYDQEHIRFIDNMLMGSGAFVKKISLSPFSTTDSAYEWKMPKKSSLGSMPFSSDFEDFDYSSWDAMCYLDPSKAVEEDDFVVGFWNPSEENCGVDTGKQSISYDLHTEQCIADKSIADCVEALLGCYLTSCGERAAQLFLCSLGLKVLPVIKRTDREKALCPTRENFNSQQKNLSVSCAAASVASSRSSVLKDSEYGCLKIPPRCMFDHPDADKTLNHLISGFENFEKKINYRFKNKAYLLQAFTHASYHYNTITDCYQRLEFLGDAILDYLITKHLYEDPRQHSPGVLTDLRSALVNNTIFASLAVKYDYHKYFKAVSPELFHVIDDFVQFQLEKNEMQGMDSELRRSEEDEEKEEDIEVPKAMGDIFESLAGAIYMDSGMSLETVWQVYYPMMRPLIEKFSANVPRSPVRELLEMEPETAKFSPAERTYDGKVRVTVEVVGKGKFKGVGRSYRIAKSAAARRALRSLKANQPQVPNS
Large screens that a line does not name were inactive.

Clc1ccc(-c2nnc3sc(-c4ccccc4)nn23)cc1	none
CCSCCOC(=O)C1=C(C)NC2=C(C(=O)CC(c3ccccc3Cl)C2)C1c1cccs1 (stereo not drawn)	none
Cc1nnsc1-c1nc2cccc(C)c2c(=O)o1	Dicer processing 3.4
COc1ccc(-c2nnc(SCC(=O)OC(C)C)o2)cc1	Dicer processing 3.1
O=[N+]([O-])c1ccc(OCc2ccccc2)cc1/C=C\N1CCCC1	Dicer processing 3
O=C(Cn1nnc(N2CCOCC2)n1)c1ccc(Cl)cc1	none
CC(C)(C)CC(C)(C)NC(=O)c1c(F)cccc1F	none
COc1cc2ccccc2cc1C(=O)OCc1nc2ccccc2s1	none
CC1CN(C(=S)Nc2cccc3ccccc23)CC(C)O1 (stereo not drawn)	none
O=C(CCc1ccc(O)cc1)NNC(=S)Nc1ccc(Cl)c(Cl)c1	none
COc1cccc(-c2cnc(NCc3ccc(Br)cc3)n2C)c1	none
O=C(COc1nnc(SCC(=O)c2ccc3c(c2)OCCO3)n1C1Cc2ccccc2C1)c1ccc(F)cc1	none
COc1ccc(OCc2nnc(NC(=O)Nc3ccccc3F)s2)cc1	none
Cc1ccc(S(=O)(=O)NC(=O)Nc2ccc(C#N)cc2)cc1	none
CC(C)n1c(SCc2ccccc2F)nc2c1c(=O)n(C)c(=O)n2C	none
CC(C)(CC(=O)O)Sc1ccc(Cl)cc1	none
CCC(Oc1ccccc1)C(=O)Nc1nc2c(s1)C(=O)CC(C)(C)C2 (stereo not drawn)	none
COCCCN=C(Nc1ccc(Br)cc1C)SC	none
CCOC(=O)c1cc(-n2cccc2)ccc1N1CCCCC1	none
COc1cccc(OC)c1CN(C)C(=O)c1cnc(OCC(F)(F)F)cc1C(F)(F)F	none
Cc1ccc2[nH]c(C)c(CN(C)Cc3ccccc3)c(=O)c2c1	none
CCOC(=O)C1=C(C)N=C2SCCC(=O)N2C1c1ccccc1 (stereo not drawn)	none
Cc1ccc(S(=O)(=O)N/N=C/C(=O)O)cc1	none
CCOC(=O)c1c(NC(=O)C2Cc3ccc(C)cc3C(=O)O2)sc2c1CCC(C)C2 (stereo not drawn)	none
CC(c1ccccc1)n1c(SCC(=O)N2CCOCC2)n[nH]c1=O (stereo not drawn)	Dicer processing 13
CCOc1ccc(/C(O)=C2\C(=O)C(=O)N(c3nccs3)C2c2cccc(Br)c2)cc1 (stereo not drawn)	none
CC(C)C1/C(=N\O)CC(c2ccccc2)NC1c1ccccc1 (stereo not drawn)	none
O=C(Nc1ccc2c(c1)OCO2)c1cnn2c(C(F)(F)F)cc(-c3ccco3)nc12	none
CCOc1ccc(C2C(C(=O)OC(C)C)=C(C)NC3=C2C(=O)CC(c2ccccc2)C3)cc1 (stereo not drawn)	none
Cn1c(-c2ccccc2)cnc1NCc1cc(Cl)ccc1O	none
COc1cccc(OC)c1C(=O)NC(=O)Nc1cc(C(F)(F)F)cc(C(F)(F)F)c1	none
O=C(CCn1nnc(-c2cccc(Cl)c2Cl)n1)NNC(=S)Nc1ccc(Cl)c(Cl)c1	Dicer processing 9.4
COc1ccc(S(=O)(=O)N2CCCN(S(=O)(=O)c3ccc(OC)cc3C)CC2)c(C)c1	Dicer processing 3
CC1(C)CC(=O)C2=C(C1)c1c(ccc3ccccc13)NC2c1cccnc1 (stereo not drawn)	none
Cc1cccc(C2N3CC4(C)CN2CC(C)(C3)C4)c1 (stereo not drawn)	none
O=C1C2ON(c3ccccc3)C(c3ccco3)C2C(=O)N1c1ccc(Br)cc1 (stereo not drawn)	none
CCC(=O)c1cn(CC(=O)N2CCOCC2)c2ccccc12	none
O=C1/C(=C\c2ccccc2)Sc2ccccc21	none
CCOC(=O)c1c(C)oc2ccc(OCc3ccc(F)cc3)cc12	none
CC(=O)Nc1cc(-c2ccc([N+](=O)[O-])cc2)[nH]n1	none
CCOC(=O)N(/N=C/c1sc2ccccc2c1C)SC(Cl)(Cl)Cl	none
COc1ccc(C2CC(=O)C3=C(C2)Nc2ccccc2NC3c2ccc(OC)cc2)cc1 (stereo not drawn)	Dicer processing 4.5
CC(C)CCn1c(NCc2ccco2)nc2c1c(=O)[nH]c(=O)n2C	Dicer processing 3.6
O=C(Nc1ccncc1)C1c2ccccc2Oc2ccccc21	none
Cc1c(Cl)cccc1Nc1n[nH]c(=S)s1	none
COc1ccccc1CNc1nc2ccccc2n1CCN1CCOCC1	Dicer processing 6.2
Cc1ccc(C2CC(C(F)(F)F)n3nc(C(=O)N4CCN5CCCC5C4)c(Cl)c3N2)cc1 (stereo not drawn)	none
O=C1C2C(c3ccccc3)OC3(C(=O)c4ccccc4C3=O)C2C(=O)N1c1ccc(Cl)cc1 (stereo not drawn)	none
O=c1c2cc(-c3ccccc3)sc2ncn1Cc1ccccc1Cl	none
Cc1cc(C)c2c(N)c(C(=O)c3ccc(-c4ccccc4)cc3)sc2n1	none
COc1ccc(-c2nc(-c3ccccc3)no2)cc1OC	none
Cc1noc(C(F)(F)F)c1-c1nnc(-c2cccc(C(F)(F)F)c2)o1	none
COc1ccc(Cl)cc1NS(=O)(=O)c1ccc(F)cc1	none
Cc1ccc(Cn2c(Oc3ccc(Cl)cc3Cl)nc3c2c(=O)n(C)c(=O)n3C)cc1	none
CC(=O)OCCNc1cc(C)c2noc3c2c1C(=O)c1ccccc1-3	none
Cc1onc(-c2c(Cl)cccc2Cl)c1NC(=O)N/N=C/c1c(Cl)cccc1Cl	none
O=C(NNc1ncccc1C(F)(F)F)c1ccc(Cl)c(Cl)c1	none
O=C(Cn1c(NCCO)nc2ccccc21)c1ccc(Cl)cc1	none
Cc1ccc2ncc(NC(=O)c3ccc(Cl)cc3)c(=O)n2c1	none
O=C1C2CCCCC2C(=O)N1CC(=O)N1c2ccccc2CCc2ccccc21 (stereo not drawn)	none
Cc1ccc(C2Nc3c(C)ccc(C(=O)O)c3C3C=CCC32)cc1 (stereo not drawn)	Dicer processing 3.3
CCOc1ccc2c(c1)-c1c(sn(-c3ccc(OC)cc3)c1=S)C(C)(C)N2	Dicer processing 6.7
Cc1ccc(/C(O)=C/C(=O)C(=O)NNC(=O)c2cc(C)nc3ccccc23)cc1	Dicer processing 3.2
CCOc1nc(-c2ccc(Cl)cc2)ccc1-c1noc(-c2ccncc2)n1	none
Cc1cc(N)n2nc(C)c(-c3ccc(Cl)cc3)c2n1	none
NC(=O)NC(=S)NC(=O)c1ccccc1Cl	none
Cc1cccc(C)c1OCC(O)Cn1cnc2ccccc21 (stereo not drawn)	none
N#CC1=C(N)Oc2n[nH]c(-c3ccccc3)c2C1c1ccc([N+](=O)[O-])s1 (stereo not drawn)	none
Fc1ccc(NC(=S)Nc2ccccc2)cc1	none
COC(=O)C1=C(C)NC2=C(C(=O)c3ccccc32)C1c1ccc2c(c1)OCO2 (stereo not drawn)	none
COC(=O)C1=C(C)NC2=C(C(=O)CCC2)C1c1cc(OC)ccc1OC (stereo not drawn)	none
O=C(NCc1ccc(S(=O)(=O)Nc2ccc3c(c2)OCCO3)s1)c1ccccc1	Dicer processing 3.2
COC(=O)Cn1cc(C(=O)C2CCCCC2)c2ccccc21	none
CCCCSc1sc(C(=O)OCC)c2c1C(=O)CCC2	none
COc1ccc(C(C)=O)c(OCc2ccccc2)c1	none
CSc1ccc(CN2CCN(S(=O)(=O)c3ccc4ccccc4c3)CC2)cc1	Dicer processing 3.4
CCN(CC)CCNc1nc2c(c(=O)n(C)c(=O)n2C)n1Cc1ccc(F)cc1	Dicer processing 3.29
Oc1ccc2ccccc2c1C1Nc2cccc3cccc1c23 (stereo not drawn)	none
COc1ccc(-c2cc3nccc(-c4ccc5c(c4)N(C)C(=O)CO5)n3n2)cc1	none
O=C(O)CCCc1c[nH]c2ccccc12	none
COC(=O)c1cn(CC(=O)N2CCOCC2)c2ccccc12	Dicer processing 6
O=C(/C=C/c1cccs1)Oc1ccccc1/C=N/N=C1\SCC(=O)N1c1cccc(F)c1	none
CN(C)c1ccc(NS(=O)(=O)c2ccc(-c3csnn3)cc2)cc1	Dicer processing 7
CC1(C)CC(=O)c2ccc(OCc3ccccc3F)cc2O1	none
Cc1ccc2nc(-c3ccc(N)cc3)oc2c1	none
CCOC(=O)c1sc2nc(C)cc(C)c2c1NC(=O)Nc1cccc(Cl)c1	none

Assay outcomes (PubChem BioAssay)
